# High-throughput results from PubChem.
# rCAG RNA binder = binders of r(CAG) RNA repeats, primary screen, biochemical, fluorescence. r(CAG) RNA repeat, TO-PRO-1 dye displacement fluorescence. inhibition, % at 3 µM. 370,000 tested, 1.3% active;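 active means inhibition above the plate cutoff, the mean of all test compounds on that plate plus 3 SD, cut at about 35% in these data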;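 further: 0% = DMSO alone and 100% = 100 µM mitoxantrone as full dye displacement; higher means more dye released from RNA so lower well fluorescence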
# GRIN3A LBD mod = binders of NR3A ligand-binding domain, primary screen, biophysical, differential scanning fluorimetry, uHTS; 340,000 tested, 2.5% active; NR3A LBD differential scanning fluorimetry, Tm shift; 0% = protein alone, 100% = glycine-bound protein; AID 1259313, 2017; Tm shift relative to glycine control, % at 25 µM; Glutamate receptor ionotropic, NMDA 3A (GRIN3A) ligand-binding domain;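 active means melting temperature shift of at least 10% of the positive control shift, at one fixed dose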
# NadD block = inhibitors of S. aureus NadD, primary screen, biochemical, colorimetric, uHTS; Nicotinate-nucleotide adenylyltransferase NadD (Staphylococcus aureus N315); purified NadD enzyme, colorimetric absorbance read-out; inhibition, % at 20 µM; 360,000 tested, 0.78% active; in the data active means inhibition above about 26%
# FAS TE block = FAS thioesterase domain inhibitors, primary screen, biochemical, fluorescence intensity, uHTS. 360,000 tested, 0.67% active. recombinant FAS-TE, OMFH fluorogenic substrate, fluorescence endpoint. AID 602261, 2012. inhibition, % at 15 µM;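 active means compounds whose normalised, plate-corrected inhibition of enzyme fluorescence in the single-dose primary screen is 50% or more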;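 further: 0% = DMSO with enzyme and 100% = substrate without enzyme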
# Target sequence (P49327 whole entry, looked up, the tested form may be a part): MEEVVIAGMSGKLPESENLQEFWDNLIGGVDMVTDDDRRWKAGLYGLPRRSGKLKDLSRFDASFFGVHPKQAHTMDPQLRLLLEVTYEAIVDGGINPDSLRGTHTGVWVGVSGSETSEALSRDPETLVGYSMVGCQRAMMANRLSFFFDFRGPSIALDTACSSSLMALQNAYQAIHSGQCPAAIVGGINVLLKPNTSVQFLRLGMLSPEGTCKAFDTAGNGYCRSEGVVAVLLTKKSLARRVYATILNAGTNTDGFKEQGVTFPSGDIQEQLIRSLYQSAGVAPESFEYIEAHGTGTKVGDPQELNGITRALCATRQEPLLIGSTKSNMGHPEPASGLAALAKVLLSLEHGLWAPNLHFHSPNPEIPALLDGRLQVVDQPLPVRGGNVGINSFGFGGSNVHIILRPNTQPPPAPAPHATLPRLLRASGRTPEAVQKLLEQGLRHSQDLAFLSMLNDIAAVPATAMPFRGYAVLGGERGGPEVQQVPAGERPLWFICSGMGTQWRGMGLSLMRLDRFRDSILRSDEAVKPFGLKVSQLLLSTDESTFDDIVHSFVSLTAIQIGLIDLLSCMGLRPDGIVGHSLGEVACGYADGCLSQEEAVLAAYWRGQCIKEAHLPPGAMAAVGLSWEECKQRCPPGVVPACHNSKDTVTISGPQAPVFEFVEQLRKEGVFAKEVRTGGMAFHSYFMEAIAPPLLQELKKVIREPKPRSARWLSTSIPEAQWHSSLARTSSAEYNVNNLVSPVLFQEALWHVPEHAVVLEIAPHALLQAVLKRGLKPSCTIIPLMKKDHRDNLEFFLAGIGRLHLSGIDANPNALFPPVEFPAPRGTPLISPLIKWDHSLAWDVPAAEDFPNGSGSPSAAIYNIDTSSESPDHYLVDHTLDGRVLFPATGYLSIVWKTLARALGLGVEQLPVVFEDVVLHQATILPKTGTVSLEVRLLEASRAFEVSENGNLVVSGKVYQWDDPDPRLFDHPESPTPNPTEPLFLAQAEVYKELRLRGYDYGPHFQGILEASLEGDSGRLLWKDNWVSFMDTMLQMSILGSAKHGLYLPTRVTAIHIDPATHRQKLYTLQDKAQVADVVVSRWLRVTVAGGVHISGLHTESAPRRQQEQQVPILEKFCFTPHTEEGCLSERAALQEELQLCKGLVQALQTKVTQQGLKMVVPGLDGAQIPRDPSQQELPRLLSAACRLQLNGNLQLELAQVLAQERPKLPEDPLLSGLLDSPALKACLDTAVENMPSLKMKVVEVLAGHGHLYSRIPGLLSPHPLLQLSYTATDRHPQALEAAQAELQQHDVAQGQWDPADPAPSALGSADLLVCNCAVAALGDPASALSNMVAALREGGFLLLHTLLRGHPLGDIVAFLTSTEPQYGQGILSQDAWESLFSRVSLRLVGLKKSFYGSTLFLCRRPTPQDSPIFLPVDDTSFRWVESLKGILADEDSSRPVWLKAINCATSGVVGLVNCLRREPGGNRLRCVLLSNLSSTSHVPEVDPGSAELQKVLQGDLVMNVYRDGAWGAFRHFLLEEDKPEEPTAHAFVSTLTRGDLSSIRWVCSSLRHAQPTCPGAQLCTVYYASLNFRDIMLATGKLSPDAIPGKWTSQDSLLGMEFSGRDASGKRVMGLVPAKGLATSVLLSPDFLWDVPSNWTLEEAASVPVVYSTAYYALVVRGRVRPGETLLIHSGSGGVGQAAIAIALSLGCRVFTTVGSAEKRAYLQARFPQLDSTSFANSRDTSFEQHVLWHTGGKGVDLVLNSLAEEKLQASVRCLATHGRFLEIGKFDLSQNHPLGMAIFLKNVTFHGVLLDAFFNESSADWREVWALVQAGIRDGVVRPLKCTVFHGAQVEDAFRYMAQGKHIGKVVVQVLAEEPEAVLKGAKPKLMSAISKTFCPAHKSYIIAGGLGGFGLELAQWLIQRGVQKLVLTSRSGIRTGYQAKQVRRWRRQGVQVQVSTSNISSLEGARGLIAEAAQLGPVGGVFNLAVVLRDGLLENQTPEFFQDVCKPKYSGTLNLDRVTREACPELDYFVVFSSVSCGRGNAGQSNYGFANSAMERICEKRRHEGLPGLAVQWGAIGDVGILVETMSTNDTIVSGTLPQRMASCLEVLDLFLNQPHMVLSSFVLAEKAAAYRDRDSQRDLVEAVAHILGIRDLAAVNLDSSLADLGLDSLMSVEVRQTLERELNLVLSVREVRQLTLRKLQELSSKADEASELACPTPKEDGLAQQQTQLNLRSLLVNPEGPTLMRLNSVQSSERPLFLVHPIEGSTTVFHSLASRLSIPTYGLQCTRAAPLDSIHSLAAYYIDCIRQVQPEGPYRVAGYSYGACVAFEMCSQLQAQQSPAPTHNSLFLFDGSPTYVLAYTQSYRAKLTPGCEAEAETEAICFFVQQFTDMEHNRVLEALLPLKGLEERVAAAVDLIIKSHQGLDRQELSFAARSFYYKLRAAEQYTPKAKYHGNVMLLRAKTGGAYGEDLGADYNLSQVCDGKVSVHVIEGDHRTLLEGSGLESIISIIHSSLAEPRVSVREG
# rCAG binder conf = small molecules binding CAG repeat RNA – biochemical, fluorescence, confirmation; shares compounds with rCAG RNA binder; r(CAG) RNA repeat, TO-PRO-1 dye displacement fluorescence; inhibition, % at 3 µM; 4,300 tested, 70% active; AID 652065, 2013;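 active means inhibition above a per-plate cutoff, the mean inhibition of sample wells plus 3 SD, cut at about 35% in these data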;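 further: loss of TO-PRO-1 fluorescence as compound displaces dye from 1x1 AA loop RNA; 0% = DMSO only wells and 100% = 100 µM mitoxantrone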
# dCAG dye counter = displacement of TO-PRO-1 from CAG DNA duplex, counter-screen for rCAG RNA repeat binder project, biochemical, fluorescence, TO-PRO-1 dye, d(CAG) DNA oligo; 4,300 tested, 94% active; AID 652068, 2013; inhibition, % at 3 µM; d(CAG) DNA oligo TO-PRO-1 dye displacement; shares compounds with rCAG RNA binder;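 active means inhibition above its plate's cutoff, the mean test-well inhibition plus 3 SD, cut at about 4.8% in these data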;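 further: 0% = DNA dye mix with DMSO and 100% = 100 µM mitoxantrone; hits displace the dye from DNA and so lower well fluorescence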
# An asterisk follows results filed as active; · = no result given. This is a sample that favours compounds with a hit; in the whole collection about 4.3% have one here.
SMILES,rCAG RNA binder,GRIN3A LBD mod,NadD block,FAS TE block,rCAG binder conf,dCAG dye counter
CN=C1S/C(=C\c2ccc(OCC(=O)OC)c(OC)c2)C(=O)N1C,-5,-1,-2,-3,·,·
COc1ccc(S(=O)(=O)Nc2ccccc2C(=O)Nc2nc(-c3ccc(F)cc3)cs2)cc1OC,87*,26*,2,36,89*,71*
Cc1nn(-c2ccccc2)c(C)c1/C=N/NC(=O)c1cc(-c2ccc(Br)s2)[nH]n1,4,9,23,10,·,·
COc1ccc(C(=O)OCC(=O)Nc2ncc([N+](=O)[O-])s2)cc1OC,52*,0,6,-2,74*,41*
Cc1ccc(OCC(=O)N/N=C/c2cn[nH]c2-c2ccc(Cl)c(Cl)c2)cc1,5,-8,11,-9,·,·
CCCCc1ccc(S(=O)(=O)NC(=O)C2(C)CCN2C(=O)Cc2ccccc2)cc1 (configuration not stated),39*,·,-1,-7,29,4.8*
Nc1ncnc2c1ncn2[C@@H]1O[C@H](CNCc2ccc(-c3cc(C(F)(F)F)ccc3Cl)o2)[C@@H](O)[C@H]1O,2,-2,0,-10,·,·
CCn1c2ccccc2c2cc(NC(=O)CSc3nnc(-c4ccccc4)n3Cc3ccco3)ccc21,35*,·,·,·,27,15*
COc1cc(/C=C2\SC(=Nc3ccc(N4CCOCC4)cc3)N(C)C2=O)ccc1OC(C)C(=O)O (configuration not stated),41*,-4,14,-6,52*,17*
CCOc1cc(/C=C2/SC(=O)N(CC(=O)N3CCc4ccccc4C3)C2=O)ccc1OCC(=O)O,57*,0,21,-7,60*,21*
CCOc1ccc(OCCCCNC(C)(C)C)cc1,-1,-1,-2,-14,·,·
Cc1ccc(/C=C/C(=O)NC(=S)Nc2ccc(S(=O)(=O)Nc3cc(C)on3)cc2)cc1,80*,-6,7,-2,77*,46*
Cc1ccc(NC(=O)[C@H]2CC(=O)O[C@@H]2c2ccccc2)c(C)c1,-1,·,·,·,·,·
O=C(CSc1nc(O)cc(=O)n1-c1ccccc1)Nc1ccc2c3c(cccc13)CC2,45*,-3,9,-11,30,12*
Nc1nc(-c2cccc(NS(=O)(=O)c3ccccc3)c2)cs1,7,-6,-1,-4,·,·
CC1(C(=O)NS(=O)(=O)c2cccc(OC(F)F)c2)CCN1C(=O)c1ccccc1CCc1ccccc1 (configuration not stated),61*,·,9,-3,54*,17*
O=C(OCc1cn(Cc2ccccc2Cl)nn1)N1CCOCC1,3,·,·,·,·,·
O=C(Cn1cc([N+](=O)[O-])cn1)NC1CCCCCC1,1,1,-1,11,·,·
CC(=O)CC[C@@H]1CC[C@]2(CCCN(C(=O)c3ccco3)C2)O1,2,·,·,·,·,·
CCOc1cc(/C=N/NC(=O)c2nnn(-c3nonc3N)c2C)ccc1OCc1ccc(C)cc1,2,·,15,-5,·,·
CCC(Oc1ccc(C)cc1)C(=O)Nc1ccc(S(=O)(=O)Nc2cc(C)on2)cc1 (configuration not stated),36*,0,-2,-6,21,2
C[C@H]1[C@H](c2ccccc2)Oc2cccc(NCCc3ccccc3)c2S(=O)(=O)N1Cc1cccc(F)c1,5,·,·,·,·,·
O=C(N[C@H](C(=O)N1CCC[C@H]1C(=O)NC1CCCC1)c1ccccc1)C1CCCC1,-1,·,·,·,·,·
O=C(COc1ccccc1[N+](=O)[O-])Nc1cccc(C(=O)Nc2ccccc2C(=O)O)c1,69*,4,5,8,80*,45*
CCOC(=O)CC1=NN(c2ccccc2)C(=O)/C1=C\c1ccc(OC)cc1OC,65*,-7,-5,-7,10,5.3*
COc1cccc(/C=C2\SC(=S)N(NS(=O)(=O)c3ccccc3)C2=O)c1OC,74*,0,-4,2,65*,28*
